Test results reported in PubChem BioAssay (NCI).
About 79,000 compounds went through this panel and 15% of them were active in at least one assay; those are over-represented in the sample as a whole. Rule as the data show it: active = growth inhibition above about 70%; inactive = the rest.

Assays:
[1] = NCI Yeast Anticancer Drug Screen. Data for the rad50 strain (AID 155);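 also: 0% = growth of vehicle-only cultures of the same strain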; details: S. cerevisiae rad50 strain growth inhibition; at 50.0 µM; active compounds read high
Summary of the method: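 Relative growth inhibition (compound vs vehicle) was measured in yeast with a defined repair-gene alteration.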

[2] = NCI Yeast Anticancer Drug Screen. Data for the mec2-1 strain (AID 157); details: S. cerevisiae mec2-1 strain, at 50.0 µM, active compounds read high
Summary of the method: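 Vehicle-treated cultures served as reference for growth inhibition of compound-exposed mec2-1 yeast.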

[3] = NCI Yeast Anticancer Drug Screen. Data for the sgs1 mgt1 strain (AID 161);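 also: 0% = growth of cultures given vehicle only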; details: S. cerevisiae sgs1 mgt1 strain, at 50.0 µM, active compounds read high
Summary of the method: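 Test agents were incubated with a DNA-repair-mutant yeast strain. Growth was then read and compared against vehicle-treated controls.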

[4] = NCI Yeast Anticancer Drug Screen. Data for the cln2 rad14 strain (AID 165);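 also: 0% = growth equal to vehicle treated cultures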; details: S. cerevisiae cln2 rad14 strain, at 50.0 µM, active compounds read high
Summary of the method: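 Each compound was tested on cln2 rad14 yeast. Inhibition of growth was calculated against vehicle-exposed controls.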

[5] = NCI Yeast Anticancer Drug Screen. Data for the bub3 strain (AID 167); details: S. cerevisiae bub3 mutant strain, at 50.0 µM, active compounds read high
Summary of the method: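 Screening used yeast with an engineered genetic alteration affecting cell cycle control. Compound-exposed cultures were compared with vehicle cultures, and reduced growth was taken as inhibition.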

[6] = NCI Yeast Anticancer Drug Screen. Data for the mlh1 rad18 strain (AID 175); details: S. cerevisiae mlh1 rad18 strain growth inhibition; at 50.0 µM; active compounds read high
Summary of the method: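 Vehicle-treated cultures served as the reference for growth inhibition in a yeast strain carrying DNA damage repair alterations exposed to each compound.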

Measured: growth inhibition

CC(=O)OCC(=O)c1ccccc1
inactive: [1] -10.8% | [2] 6.65% | [3] -3.8% | [4] -4.15% | [5] 30.5% | [6] -13.6%

CCCC1(C)OCC(C)([N+](=O)[O-])CO1 (stereo not given)
inactive: [1] -26% | [2] -11.2% | [3] -3.25% | [4] -22.4% | [5] -24% | [6] 10.8%

O=[N+]([O-])c1ccc(CCCc2ccc([N+](=O)[O-])cc2)cc1
inactive: [1] 39.6% | [2] 7.35% | [3] 58.9% | [4] -41.2% | [5] 11.6% | [6] 15.1%

COc1ccc(/C=C2\CCCC(C(NO)c3ccc(OC)cc3)C2=NO)cc1 (stereo not given)
inactive: [1] 13.6% | [2] -33.4% | [3] 26.8% | [4] 1.15% | [5] 22.8% | [6] 18.2%

O=c1[nH]c2cc(Cl)ccc2nc1/C(=N\Nc1ccccc1)C(O)c1ccc(Cl)c(Cl)c1 (stereo not given)
inactive: [1] 11.6% | [2] -4.8% | [3] -9.55% | [4] 24.4% | [5] 17.1% | [6] 19%

CCCCCCCCCC/C=C/C=O
inactive: [1] 57.6% | [2] 43.5% | [3] 53.8% | [4] 18.7% | [5] 43.6% | [6] 8.9%

Cc1nnc2cc(C(=O)O)c3ccccc3n2c1=O
inactive: [1] -28.6% | [2] -30.6% | [3] -13.4% | [4] -30.6% | [5] -20.1% | [6] -31.8%

[Cl][Pt+2][Cl].[NH-]C1CCC1.[NH2-]
inactive: [1] 3.25% | [2] -3.5% | [3] -3.85% | [4] 18.4% | [5] -16.1% | [6] -66.6%

CC(NC(=O)c1ccccc1)C1CCCCC1 (stereo not given)
inactive: [1] -5.2% | [2] -1.85% | [3] -1.4% | [4] -49.8% | [5] -12.7% | [6] 0.75%

CCOC(=O)C(c1ccsc1)C(C(=O)OCC)c1cccs1 (stereo not given)
inactive: [1] 3.3% | [2] 23.1% | [3] -4.95% | [4] -3.35% | [5] 25.6% | [6] 17%

NC(=S)N/N=C1\C(=O)NC(=O)C1c1ccccc1 (stereo not given)
inactive: [1] 4.75% | [2] 1.4% | [3] 3.45% | [4] 0.45% | [5] 15.6% | [6] 6.95%

COC(=O)c1c(OC)cc2cc3c(c(O)c2c1C)C(=O)C1(O)C(=O)C=C(OC)C(OC(=O)CC(C)N)=C1C3=O (stereo not given)
inactive: [1] 26.1% | [2] 1.05% | [3] 24.2% | [4] 25.9% | [5] 22.9% | [6] 33%

Clc1ccc(SCc2csc(-c3ccc(Cl)cc3)n2)cc1
inactive: [1] -27.5% | [2] -41.8% | [3] -19.1% | [4] -27.8% | [5] -6.8% | [6] -29.8%

CCCCCC(=O)C(C)C1(C(=O)OC)NC(=S)NC(=O)C1C#N (stereo not given)
inactive: [1] 16.8% | [2] 14.8% | [3] 13.1% | [4] 12.4% | [5] -1.9% | [6] 17.4%

CN(C)Cc1ccc2ccccc2c1
inactive: [1] 0.2% | [2] 7.1% | [3] 9.95% | [4] -39.1% | [5] 6.85% | [6] -14.3%

C[N+](C)(C)CC(O)CC#N (stereo not given)
inactive: [1] -2.25% | [2] 1.75% | [3] -4% | [4] -8.35% | [5] 0.55% | [6] -1.8%

COc1ccc(-c2nc(SCc3ccc(Cl)cc3)[nH]c(=O)c2CCO)cc1
inactive: [1] 32.3% | [2] -7.75% | [3] -4.45% | [4] 3.15% | [5] -3.45% | [6] 10.4%

CC(=O)OC1CC(n2cc(C)c(=O)[nH]c2=O)OC1COP(=O)(N1CC1)N1CC1 (stereo not given)
inactive: [1] -9.25% | [2] -1.25% | [3] -2.8% | [4] -6.1% | [5] -22.6% | [6] -3.95%

CC1=NCCN1CCN
inactive: [1] 20.6% | [2] -17.2% | [3] 23.8% | [4] 12.9% | [5] 13.6% | [6] 23.6%

N#CC(C(=N/NC(N)=S)/C(=N\NC(N)=S)C(C#N)c1ccccc1)c1ccccc1 (stereo not given)
inactive: [1] -34.5% | [2] -5.35% | [3] -30.8% | [4] -8.25% | [5] -14.2% | [6] -15.7%
